Experimental data from PubChem BioAssay (Tox21).
Inconclusive results are not listed. A number with no mark means an inactive call. Active and inactive are the calls of the source. The call rests on the fitted dose curve; in most records, active means well fitted inhibition curve with a large enough effect in the signal ratio in the repeat runs (not every such curve was filed as active); inconclusive means weak or mixed curves; inactive means flat fitted curve, though single readings scatter; the % refers to the signal ratio.

target: Progesterone receptor (Homo sapiens) (UniProt P06401); assay: qHTS assay to identify small molecule antagonists of the progesterone receptor (PR) signaling pathway (AID 1346795); conditions: PR-UAS-bla HEK293T, beta-lactamase FRET ratio, 16 h; series mostly up to 42.5 µM; activity change, negative = inhibition: at the top concentration
Excerpt: National Center for Advancing Translational Sciences [NCATS]
NIH Chemical Genomics Center [NCGC]
U.S. Environmental Protection Agency [EPA]
National Institutes of Environmental Health Sciences [NIEHS]
National Toxicology Program [NTP]
U.S. Food and Drug Administration [FDA]
Progesterone receptor (PR), a nuclear hormone receptor, plays an important role in development, metabolic homeostasis and reproduction. […] Endocrine disrupting chemicals (EDCs) and their interactions with steroid hormone receptors like PR causes disruption of normal endocrine function. To identify the compounds that inhibit PR signaling, a PR-UAS-bla GripTite cell line i.e. PR-UAS-bla HEK293T (Invitrogen, Carlsbad, CA, USA) containing a beta-lactamase reporter gene under the control of an Upstream Activator Sequence (UAS) was used to screen Tox21 10K compound library.
Tox21 Assay Protocol Summary:
PR-UAS-bla HEK293T cells were dispensed at 3,000 cells/4 uL of assay medium containing 2% charcoal stripped FBS per well into black wall/clear-bottom 1536-well plates using a Multidrop Combi (ThermoFisher Scientific, Waltham, MA) dispenser. After the assay plates were incubated at a 37C and 5% CO2 for 6 hr, 23 nL of compounds dissolved in DMSO, positive controls or DMSO only was transferred to the assay plate by a Pintool station (Kalypsys, San Diego, CA), followed by addition of 1 uL (1nM as final concentration) of Promegestone (R5020) in assay medium using a BioRAPTR FRD (Flying Reagent Dispenser, Aurora Discovery, San Diego, CA). The plates were incubated at 37C and 5% CO2 for 16 hr. Then 1 uL of LiveBLAzer B/G FRET substrate was added using a FRD. After the plates were incubated at room temperature for 2 hours, fluorescence intensity was measured by an Envision plate reader (PerkinElmer, Shelton, CT).
On the % scale 0 is the no-effect control and ±100 the full control effect; potency means the concentration at half of the fitted maximal effect.

Chain of Progesterone receptor (Homo sapiens) (P06401 whole entry, looked up): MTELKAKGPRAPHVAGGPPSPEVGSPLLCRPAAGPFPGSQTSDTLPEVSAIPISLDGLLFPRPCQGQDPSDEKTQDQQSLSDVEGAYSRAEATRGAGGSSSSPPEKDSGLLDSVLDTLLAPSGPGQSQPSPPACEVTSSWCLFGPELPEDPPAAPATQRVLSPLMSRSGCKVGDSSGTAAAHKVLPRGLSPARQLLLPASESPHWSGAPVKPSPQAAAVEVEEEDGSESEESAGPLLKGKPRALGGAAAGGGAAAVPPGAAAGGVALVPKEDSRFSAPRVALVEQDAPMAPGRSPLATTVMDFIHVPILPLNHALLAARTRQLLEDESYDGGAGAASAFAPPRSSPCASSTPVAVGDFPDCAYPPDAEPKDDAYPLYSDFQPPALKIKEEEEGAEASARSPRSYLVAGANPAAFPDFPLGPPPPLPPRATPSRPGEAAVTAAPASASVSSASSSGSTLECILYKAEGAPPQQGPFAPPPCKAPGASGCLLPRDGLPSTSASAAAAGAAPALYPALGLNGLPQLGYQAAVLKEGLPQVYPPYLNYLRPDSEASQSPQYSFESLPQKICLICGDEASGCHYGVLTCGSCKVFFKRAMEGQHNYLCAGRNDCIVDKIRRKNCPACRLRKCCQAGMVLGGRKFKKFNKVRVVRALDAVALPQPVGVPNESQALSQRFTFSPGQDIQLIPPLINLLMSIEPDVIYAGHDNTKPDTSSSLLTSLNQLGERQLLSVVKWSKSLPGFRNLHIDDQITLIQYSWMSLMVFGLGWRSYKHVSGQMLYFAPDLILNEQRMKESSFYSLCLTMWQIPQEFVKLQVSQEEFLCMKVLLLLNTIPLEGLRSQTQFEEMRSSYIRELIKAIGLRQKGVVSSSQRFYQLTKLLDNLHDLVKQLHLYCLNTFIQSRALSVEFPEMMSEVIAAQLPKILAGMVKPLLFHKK

Point of comparison: `CCN1CCC[C@H]1CNC(=O)c1c(O)c(Cl)cc(Cl)c1OC`, “activity change, negative = inhibition” value 4.2%. Against it:
- CC(C)NCCCC1(C(N)=O)c2ccccc2-c2ccccc21 — lower, 1.65%
- Cc1nc2c([nH]1)c(=O)n(C)c(=O)n2Cc1ccco1 — lower, 1.29%
- CCCc1cc(C(N)=S)ccn1 — higher, 6.85%
- Oc1ccc(C2CNCCc3c2cc(O)c(O)c3Cl)cc1 (stereo not given) — higher, 5.86%
- N#Cc1ccc(C2CCCc3cncn32)cc1 (stereo not given) — lower, 1.12%
- O=C(O)Cc1ccc(CCNS(=O)(=O)c2ccc(Cl)cc2)cc1 — higher, 10.5%
- Cc1cnc(NS(=O)(=O)c2ccc(N)cc2)nc1 — higher, 8.71%
- NS(=O)(=O)c1cc(C(=O)O)cc(N2CCCC2)c1Oc1ccccc1 — higher, 4.64%
- CCCCC(CC)COC(=O)c1ccccc1O (stereo not given) — lower, 0.732%
- CN1N=C(C(N)=O)CCC1=O — higher, 9.69%
- NS(=O)(=O)c1ccc(C(=O)O)cc1 — lower, -0.238%
- CC(=O)OCC(CCn1cnc2cnc(N)nc21)COC(C)=O — higher, 6.39%
- COC(=O)[C@@H](N)Cc1ccc(O)c(O)c1 — lower, -8.02%
- CC(C)c1cc2c(cc1S(=O)(=O)O)[C@@]1(C)CCC[C@@](C)(C(=O)O)[C@@H]1CC2 — higher, 4.59%
- NC(=O)c1cn(Cc2c(F)cccc2F)nn1 — lower, 3.64%
- COc1cc(C(=O)N2CCCCCCC2)cc(OC)c1OC — lower, 2.52%
- c1cnc(N2CCN(Cc3ccc4c(c3)OCO4)CC2)nc1 — higher, 7.84%
- Cc1ccc(=O)n(-c2ccccc2)c1 — lower, 2.61%

Point of comparison: `C=C(C)C(=O)OCCCCCCCC(C)C`, “activity change, negative = inhibition” value 10.4% [at 92.4 µM]. Against it:
- CS(=O)(=O)O — lower, 3.31% [at 92.4 µM]
- C=CCOCC(CC)(CO)COCC=C — lower, 3.53% [at 92.4 µM]
- CCSC(=O)N(CC(C)C)CC(C)C — higher, 12.2% [at 92.4 µM]
- CC1=CC(C)C(C=O)CC1 (stereo not given) — lower, 5.12% [at 92.4 µM]
- CCCCCCCCCCCCN(CCCCCCCCCCCC)CCCCCCCCCCCC — lower, 9.94% [at 92.4 µM]
- CC(C)OC(=O)c1ccccc1 — lower, 5.47% [at 92.4 µM]
- NC(=O)Nc1ccccc1 — lower, 3.99% [at 92.4 µM]
- COC(C)(C)CCCC(C)CC=O (stereo not given) — higher, 11.8% [at 92.4 µM]
- CC(C)(O)C#CC(C)(C)O — lower, 3.34% [at 92.4 µM]
- CCC=O — higher, 12.1% [at 92.4 µM]
- CCCCCCCCCCCCCCCCC — higher, 13.9% [at 92.4 µM]
- OCCOc1ccc(OCCO)cc1 — lower, 9.79% [at 92.4 µM]
- CCOC(=O)c1ccc(C)cc1 — lower, 3.69% [at 92.4 µM]
- C=C[Si](OC(=C)C)(OC(=C)C)OC(=C)C — lower, -3.53% [at 92.4 µM]

For `C[C@](N)(Cc1ccc(O)cc1)C(=O)O`, the activity change, negative = inhibition was 12.2% [at 8.39 µM].

In the case of `CC(C)(c1ccc(O)cc1)c1ccc(O)cc1`, the Potency is reported as 15.2 µM (active).
`COC(=O)C1=C(C)NC(C)=C(C(=O)OC)C1c1ccccc1[N+](=O)[O-]` was tested, and the Potency was 23.7 µM (active).
`COCCc1ccc(OCC(O)CNC(C)C)cc1` (stereo not given) was tested, and the Potency was “inactive”.

For `Cc1cccn2c(=O)c(-c3nnn[nH]3)cnc12`, the “activity change, negative = inhibition” value was 3.08% [at 18.9 µM].

Molecule `CCC(C)S` (stereo not given) has an activity change, negative = inhibition of 8.27% [at 3.27 µM].
